According to PubChem BioAssay (NCATS):
“And” between values parts separate entries of the source, which are not always exact repeats. Identical values can stand only once. Results filed as inconclusive are left out. A call without a number means that no potency is given here. Values without a mark were called inactive. The source made the active and inactive calls. Calls follow the shape of the dose curve; as a rule, active = well fitted curve in the direction sought with a large enough effect; inconclusive = small, poorly fitted or top-dose-only effect, or another doubt; inactive = no such curve, though single readings can be large; an effect the other way counts as inactive or inconclusive.

Assays:
[1] = qHTS of pediatric cancer cell lines to identify multiple opportunities for drug repurposing: Confirmatory screen for SK-N-SH cells (AID 1347129);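 also: cells exposed to compound for 48 h before viability read; nearly all actives have a fitted effect of over 60% in size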
In short: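 Cells (500-1,000/well) in growth media were settled 5 h at 37 degrees C, then given compounds for 48 h. Viability was read as CellTiter-Glo luminescence. Primary runs used MIPE at 11 points (0.78 nM-46 µM) and NPC at 8 points (0.59 nM-46 µM); follow-ups used 11 points.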

[2] = target: N-terminal Xaa-Pro-Lys N-methyltransferase 1 (Homo sapiens) (UniProt Q9BV86); test: qHTS Assay for Inhibitors of N-terminal methyltransferase 1 (NTMT1): LOPAC validation of the NTMT1 SAHH-coupled ThioGlo3 Assay (AID 1347143); also: nearly all actives have a fitted effect of over 70% in size; also: potency is read from the fitted curve at half-maximal effect
In short: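 Fluorescence read-out (excitation 340nm, emission 450nm) of SAH-derived thiol, measured via SAHH coupling and ThioGlo3, taken immediately and after a 30 min room-temperature reaction, then normalized to the background read. Enzyme: NTMT1 at 125nM; cofactor SAM 100uM in the added reagent.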

[3] = tested on: Zika virus NS2B-NS3 protease (unlinked); test: Optimization of GU AMC qHTS for Zika virus inhibitors: Unlinked NS2B-NS3 protease assay (AID 1347151); also: nearly all actives have a fitted effect of over 80% in size; also: potency is read from the fitted curve at half-maximal effect
In short: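 Fluorescence read-out (340 nm ex / 450 nm em) of AMC peptide cleavage, taken immediately and after 15 min at room temperature (~20% conversion). Enzyme was the unlinked NS2B–NS3 complex at 25 nM in Tris pH 8.0 buffer.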

[4] = tested on: Zika virus NS2B-NS3 protease; test: Primary screen GU AMC qHTS for Zika virus inhibitors (AID 1347154); also: nearly all actives have a fitted effect of over 70% in size; also: potency is read from the fitted curve at half-maximal effect
In short: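 Unlinked Zika NS2B hydrophilic domain/NS3 protease domain noncovalent complex (25 nM final) in 10 mM Tris-HCl pH 8.0, 0.01% Tween 20, with AMC peptide substrate. Fluorescence (ex 340, em 450 nm) change over 15 min, room temperature; percent inhibition fitted to 4-parameter Hill equation.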

Furin (Homo sapiens) = Furin (Homo sapiens) (UniProt P09958); test: Furin counterscreen qHTS for Zika virus inhibitors (AID 1347149);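 also: purified recombinant full-length human furin enzyme at 5 nM; fluorescence gain from furin cutting a BOC-RVRR-AMC peptide substrate over 15 min; top concentration of the series differs between compounds; nearly all actives have a fitted effect of over 70% in size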
In short: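 Fluorogenic cleavage of BOC-RVRR-AMC (2 microM final, Km ~15 µM) was monitored (ex 340, em 450 nm) at 37C after 15 min RT preincubation of 5 nM furin with compounds in HEPES pH 7.0 buffer with CaCl2 and Triton X-100. Percent inhibition was fitted to a 4-parameter Hill curve.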

[5] = Confirmatory screen GU Rhodamine qHTS for Zika virus inhibitors qHTS (AID 1347157); details: purified enzyme assay, Rhodamine110 substrate fluorescence, 15 min; also: potency is read from the fitted curve at half-maximal effect; nearly all actives have a fitted effect of over 70% in size
In short: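 Percent inhibition derives from the 15-min fluorescence change (ex 480, em 540 nm), normalized to no-enzyme and no-inhibitor wells. Reactions contained 25 nM NS2B-NS3 complex and 1.5 microM substrate in 10 mM Tris-HCl pH 8.0.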

[6] = ZIKV-mCherry secondary qHTS for Zika virus inhibitors (AID 1347158); also: top concentration of the series differs between compounds
Text: Assay Submitters (PI): Avindra Nath, Ph.D., National Institute of Neurological Disorders and Stroke (NINDS), Bethesda, MD Radhakrishnan Padmanabhan, Ph.D., Georgetown University (GU), Washington D.C. Zika Virus causes congenital defects, including microcephaly and is associated with Guillain-Barre syndrome, eningoencephalitis and myelitis in infected adult. […] Using a target-based approach, we hope to establish a screening paradigm to uncover novel, cell-active NS2B-NS3 protease (Zika Virus) specific inhibitors from NCATS' collection of small molecules using qHTS. […] Four assay panel was created to identify potential Zika Virus inhibitors. Namely, (1) GU unlinked NS2B-NS3 AMC tagged protease qHTS, (2) GU unlinked NS2B-NS3 Rhodamine tagged protease qHTS, (3) NINDS linked NS2B-NS3 AMC tagged protease qHTS, (4) NINDS linked NS2B-NS3 Rhodamine tagged protease qHTS. Active compounds were re-acquired and re-screened to confirm inhibition. Inhibitors were further screened against various confirmatory and counterscreens in dose response format. […] A DAPI (mCherry counterscreen) which determine Vero cell toxicity was used to exclude false positive compounds. […] Early Translation Branch (ETB) National Center for Advancing Translational Sciences (NCATS), Rockville, MD National Institute of Health (NIH), Bethesda, Maryland
384 well ZIKV-mCherry Assay: We have developed a new orthogonal imaging assay in 384-well plate format, which uses recombinant virus ZIKV-mCherry in Vero cells. Briefly, 30 microL of Vero cells derived from a green monkey cell line, were dispensed by Multidrop Dispenser into a clear solid bottom black 384 well plate (ultracarrier, Perkin Elmer LifeSciences) at a concentration of 5,000 cells per well. The plate was incubated overnight in a CO2 incubator at 37 degrees C. Compounds were delivered as a 126 nL DMSO solution by Kalypsys pintool transfer. Following compound transfer, 10 microL of ZIKV-mCherry was added at an MOI of 1 and incubated in a CO2 incubator for 48-72 hrs at 37 degrees C. After sufficient incubation of infected cells in test plates, 8 microL of 32% PFA was dispensed into assay plates to fix cells and incubated for 20 min at room temperature. Plates were washed 3 times with PBS using BioTek EL406 microplate washer/dispenser. After washing, 30 microL of PBS with 0.01% TX-100 containing Hoechst dye was dispensed into the each well of the plates for nuclear staining. 384-well plates were imaged on an automated, widefield high content imager (INCell 2200, GE Healthcare) using a 10x/0.45 NA lens and standard DAPI (nuclear stain) and mCherry (cy5) excitation and emission filters. The TIFFs were quantitated using the canned Multi Target Analysis protocol (GE Investigator Workstation software v3.7.2). Briefly, nuclei from the DAPI channel were identified using top hat segmentation and a sensitivity setting of 96 and minimum size area of 35 microm2. A recombinant Zika viral infection was monitored in the Cy5 channel (cells) using a 2 microm collar dilation from the nuclear bitmap. mCherry objects with an average nuclear RFU intensity above 450 (3 stdev above mean negative control wells) were considered "mcherry positive" and data was analyzed by percent infection rate.

[7] = tested on: Zika virus NS2B-NS3 protease (linked construct); test: Confirmatory screen NINDS AMC qHTS for Zika virus inhibitors (AID 1347152); also: nearly all actives have a fitted effect of over 70% in size; also: potency is read from the fitted curve at half-maximal effect
In short: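 Linked NS2B-NS3 1 nM, Tris pH 8.0/0.01% Tween 20; cpd 15 min RT dark; + Nle-KRR-AMC 10 µM (Km 18.3 µM); read 0 and 15 min, 340/450 nm; %inh vs controls, 4-param Hill.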

[8] = tested on: Zika virus NS2B-NS3 protease (unlinked complex); test: Confirmatory screen GU AMC qHTS for Zika virus inhibitors (AID 1347153); also: nearly all actives have a fitted effect of over 70% in size
In short: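 Unlinked NS2B-NS3 complex (25 nM) in 10 mM Tris-HCl pH 8.0, 0.01% Tween 20 preincubated 15 min with compound, then 10 microM Bz-Nle-KRR-AMC (Km 18.3 µM). Fluorescence change over 15 min, normalized, Hill-fitted.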

N-terminal Xaa-Pro-Lys N-methyltransferase 1 (Homo sapiens), sequence (Q9BV86 whole entry, looked up): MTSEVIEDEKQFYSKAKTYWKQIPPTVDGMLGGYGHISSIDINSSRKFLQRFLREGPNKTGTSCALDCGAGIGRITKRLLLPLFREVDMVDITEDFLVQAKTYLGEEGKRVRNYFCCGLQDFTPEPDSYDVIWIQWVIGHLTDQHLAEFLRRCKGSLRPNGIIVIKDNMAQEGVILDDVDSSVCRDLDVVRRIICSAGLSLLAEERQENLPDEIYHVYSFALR
Furin (Homo sapiens), sequence (P09958 whole entry, looked up): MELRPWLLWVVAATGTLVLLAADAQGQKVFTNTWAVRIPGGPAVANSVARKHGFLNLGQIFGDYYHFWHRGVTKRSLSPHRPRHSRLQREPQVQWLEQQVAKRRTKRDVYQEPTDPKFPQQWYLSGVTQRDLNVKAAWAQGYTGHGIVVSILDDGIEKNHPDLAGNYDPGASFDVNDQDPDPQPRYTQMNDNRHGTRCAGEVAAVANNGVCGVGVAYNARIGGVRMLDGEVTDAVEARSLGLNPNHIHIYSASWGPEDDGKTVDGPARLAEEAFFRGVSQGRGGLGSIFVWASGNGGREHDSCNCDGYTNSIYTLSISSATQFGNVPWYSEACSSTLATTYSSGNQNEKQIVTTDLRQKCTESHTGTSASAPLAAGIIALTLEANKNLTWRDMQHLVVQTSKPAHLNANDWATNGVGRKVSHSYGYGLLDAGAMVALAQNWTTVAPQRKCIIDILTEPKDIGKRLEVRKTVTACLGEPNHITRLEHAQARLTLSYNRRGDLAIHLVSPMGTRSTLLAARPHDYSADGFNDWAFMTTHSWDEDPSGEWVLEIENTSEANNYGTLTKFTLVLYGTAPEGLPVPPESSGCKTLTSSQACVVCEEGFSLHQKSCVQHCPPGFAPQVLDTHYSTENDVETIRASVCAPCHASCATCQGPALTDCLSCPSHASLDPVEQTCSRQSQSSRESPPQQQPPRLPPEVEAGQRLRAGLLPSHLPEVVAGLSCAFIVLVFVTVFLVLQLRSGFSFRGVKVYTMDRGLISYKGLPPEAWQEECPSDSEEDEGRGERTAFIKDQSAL

In the case of `Nc1nc(OCc2ccccc2)c2[nH]cnc2n1`, the Potency [1] was “inactive”, the Potency [2] was “inactive” and the Potency [3] was “inactive”. For the same compound, the Potency [4] was “inactive”.

In the case of `O=c1c(O)c(-c2cc(O)c(O)c(O)c2)oc2cc(O)cc(O)c12`, the Potency [2] was 5.01 µM (active), the Potency (Furin (Homo sapiens)) was “inactive” and the Potency [3] was 21.2 µM (active). For the same compound, the Potency [4] was 9.61 µM (active), the Potency [5] was 17.8 µM (active) and the Potency [6] was “inactive”.

In the case of `Nc1ccn([C@@H]2O[C@H](CO)[C@@H](O)C2O)c(=O)n1` (stereo not given in full), the Potency [1] was “inactive” and the Potency [4] was “inactive”.

For `CCOC(=O)C1=C(O)C(=O)N(Cc2ccccc2)C1`, the Potency [2] was “inactive”, the Potency [3] was “inactive” and the Potency [4] was “inactive”.

With `O=C(O)c1cn(-c2ccc(F)cc2)c2cc(N3CCNCC3)c(F)cc2c1=O` the Potency [7] was 24.1 µM (active) and 27.1 µM (active).

In the case of `Cc1c(OCC(F)(F)F)ccnc1CS(=O)c1nc2ccccc2[nH]1` (stereo not given), the Potency [7] was “inactive” and the Potency [8] was “inactive”.

In the case of `Cc1nc(-c2ccc(OCC(C)C)c(C#N)c2)sc1C(=O)O`, the Potency [8] was “inactive”.

For `N[C@@H](Cc1cc(I)c(Oc2cc(I)c(O)c(I)c2)c(I)c1)C(=O)O`, the Potency [5] was 6.1 µM (active) and the Potency [6] was “inactive”.

With `O=c1c(O)c(-c2ccc(O)cc2O)oc2cc(O)cc(O)c12` the Potency [5] was 20 µM (active) and the Potency [6] was “inactive”.

In the case of `COC1=C(OC)C(=O)C(CCCCCCCCCCO)=C(C)C1=O`, the Potency [4] was “inactive”.

In the case of `Cc1cccc(C)c1OCC(=O)N[C@@H](Cc1ccccc1)[C@@H](O)C[C@H](Cc1ccccc1)NC(=O)[C@H](C(C)C)N1CCCNC1=O`, the Potency [4] was “inactive”.

For `CCCOc1ccc2nc(NC(=O)OC)[nH]c2c1`, the Potency [4] was “inactive”.

With `CCC[C@@H]1C[C@@H](C(=O)N[C@@H]([C@H]2O[C@H](SC)[C@H](O)[C@@H](O)[C@H]2O)[C@@H](C)O)N(C)C1` the Potency [4] was “inactive”.

In the case of `COc1cc(OC)c(C(=O)CCCN2CCCC2)c(OC)c1`, the Potency [4] was “inactive”.

In the case of `NS(=O)(=O)c1cc(C(=O)O)c(NCc2ccco2)cc1Cl`, the Potency [4] was “inactive”.

In the case of `CNC[C@@H](O)[C@@H](O)[C@H](O)[C@H](O)CO`, the Potency [4] was “inactive”.

With `CCCCc1ccc2nc(NC(=O)OC)[nH]c2c1` the Potency [4] was “inactive”.

For `CCCCN(CCCC)CCC(O)c1cc2c(Cl)cc(Cl)cc2c2cc(C(F)(F)F)ccc12` (stereo not given), the Potency [4] was “inactive”.

For `O=C(NC(Cc1cc(=O)[nH]c2ccccc12)C(=O)O)c1ccc(Cl)cc1` (stereo not given), the Potency [4] was “inactive”.

In the case of `CC(=O)Nc1ccc(O)cc1`, the Potency [4] was “inactive”.

For `CN(c1nccc(=O)[nH]1)C1CCN(c2nc3ccccc3n2Cc2ccc(F)cc2)CC1`, the Potency [4] was “inactive”.

For `C[C@H](Cn1cnc2c(N)ncnc21)OCP(=O)(O)O`, the Potency [4] was “inactive”.

In the case of `Clc1ccc(C(Cn2ccnc2)OCc2ccc(Sc3ccccc3)cc2)c(Cl)c1` (stereo not given), the Potency [4] was “inactive”.

With `Cc1ccc(S(=O)(=O)NC(=O)NN2CC3CCCC3C2)cc1` (stereo not given) the Potency [4] was “inactive”.

For `CC(C)[N+]1(C)[C@@H]2CC[C@H]1CC(OC(=O)C(CO)c1ccccc1)C2` (stereo not given in full), the Potency [4] was “inactive”.

For `CN1C(C(=O)Nc2ccccn2)=C(O)c2sccc2S1(=O)=O`, the Potency [4] was “inactive”.

For `CCCS(=O)c1ccc2nc(NC(=O)OC)[nH]c2c1` (stereo not given), the Potency [4] was “inactive”.

With `COc1cc2nc(N3CCN(C(=O)C4CCCO4)CC3)nc(N)c2cc1OC` (stereo not given) the Potency [4] was 31.6 µM (active) and 24.1 µM (active).

For `Cc1cc2cc3c(C)cc(=O)oc3c(C)c2o1`, the Potency [4] was “inactive”.

With `COC(=O)C1=C(C)NC(C)=C(C(=O)OCCCN2CCC(c3ccccc3)(c3ccccc3)CC2)C1c1cccc([N+](=O)[O-])c1` (stereo not given) the Potency [4] was “inactive”.

With `CCCCC(CC)COC(=O)C(C#N)=C(c1ccccc1)c1ccccc1` (stereo not given) the Potency [4] was “inactive”.

In the case of `Nc1ccc(S(N)(=O)=O)cc1`, the Potency [4] was “inactive”.

With `Cn1c(NCCN(CCO)CCCc2ccc([N+](=O)[O-])cc2)cc(=O)n(C)c1=O` the Potency [4] was “inactive”.

With `CC1=C(C(=O)O)N2C(=O)[C@@H](NC(=O)[C@H](N)C3=CCC=CC3)[C@H]2SC1` the Potency [4] was “inactive”.

With `Nc1cc(C(Cl)=C(Cl)Cl)c(S(N)(=O)=O)cc1S(N)(=O)=O` the Potency [4] was “inactive”.

With `COC(=O)N[C@H](C(=O)N[C@@H](Cc1ccccc1)[C@@H](O)CN(Cc1ccc(-c2ccccn2)cc1)NC(=O)[C@@H](NC(=O)OC)C(C)(C)C)C(C)(C)C` the Potency [4] was “inactive”.

In the case of `Oc1ccc(OCc2ccccc2)cc1`, the Potency [4] was “inactive”.

For `Clc1ccc(C(Cn2ccnc2)OCc2ccsc2Cl)c(Cl)c1` (stereo not given), the Potency [4] was “inactive”.

For `Nc1nc(Cl)nc2c1ncn2[C@H]1C[C@H](O)[C@@H](CO)O1`, the Potency [4] was “inactive”.

For `CC[C@]1(O)C[C@H]2CN(CCc3c([nH]c4ccccc34)[C@@](C(=O)OC)(c3cc4c(cc3OC)N(C=O)[C@H]3[C@@](O)(C(=O)OC)[C@H](OC(C)=O)[C@]5(CC)C=CCN6CC[C@]43[C@@H]65)C2)C1`, the Potency [4] was “inactive”.

In the case of `Nc1cccc2c1CN(C1CCC(=O)NC1=O)C2=O` (stereo not given), the Potency [4] was “inactive”.

In the case of `CCN(CC)CCOc1ccc(Cc2ccccc2)cc1`, the Potency [4] was “inactive”.

With `Cc1nc2n(c(=O)c1CCN1CCC(c3noc4cc(F)ccc34)CC1)CCCC2` the Potency [4] was “inactive”.

With `COc1c(O)cc2c(c1O)[C@@H]1O[C@H](CO)[C@@H](O)[C@H](O)[C@H]1OC2=O` the Potency [4] was “inactive”.

In the case of `c1ccc2[nH]c(-c3cscn3)nc2c1`, the Potency [4] was “inactive”.

In the case of `O=C(CS(=O)Cc1ccco1)NCC=CCOc1cc(CN2CCCCC2)ccn1` (stereo not given), the Potency [4] was “inactive”.
